From PubChem BioAssay
Values joined by “and” are separate entries in the source; they are usually repeats but may differ in a detail not shown here. Equal entries are not always repeated. Records with an inconclusive call do not appear. For part of these data: Measured potencies and affinities stand elsewhere. Active and inactive are the calls of the source. Unless noted, no stated cut-off is given here; in the data, active means inhibition above about 80%; inactive means the rest.

Tests used:
[1] = biological target: ATP-dependent translocase ABCB1 (Homo sapiens) (UniProt P08183); assay: P-glycoprotein substrate transport blockade – cell-based (AID 377; in the data active means fluorescence slope change above about 50%); details: MDR1-expressing cells, fluorescent substrate accumulation slope; stronger effect = higher value; concentration not given here
ATP-dependent translocase ABCB1 (Homo sapiens), sequence (P08183 whole entry, looked up): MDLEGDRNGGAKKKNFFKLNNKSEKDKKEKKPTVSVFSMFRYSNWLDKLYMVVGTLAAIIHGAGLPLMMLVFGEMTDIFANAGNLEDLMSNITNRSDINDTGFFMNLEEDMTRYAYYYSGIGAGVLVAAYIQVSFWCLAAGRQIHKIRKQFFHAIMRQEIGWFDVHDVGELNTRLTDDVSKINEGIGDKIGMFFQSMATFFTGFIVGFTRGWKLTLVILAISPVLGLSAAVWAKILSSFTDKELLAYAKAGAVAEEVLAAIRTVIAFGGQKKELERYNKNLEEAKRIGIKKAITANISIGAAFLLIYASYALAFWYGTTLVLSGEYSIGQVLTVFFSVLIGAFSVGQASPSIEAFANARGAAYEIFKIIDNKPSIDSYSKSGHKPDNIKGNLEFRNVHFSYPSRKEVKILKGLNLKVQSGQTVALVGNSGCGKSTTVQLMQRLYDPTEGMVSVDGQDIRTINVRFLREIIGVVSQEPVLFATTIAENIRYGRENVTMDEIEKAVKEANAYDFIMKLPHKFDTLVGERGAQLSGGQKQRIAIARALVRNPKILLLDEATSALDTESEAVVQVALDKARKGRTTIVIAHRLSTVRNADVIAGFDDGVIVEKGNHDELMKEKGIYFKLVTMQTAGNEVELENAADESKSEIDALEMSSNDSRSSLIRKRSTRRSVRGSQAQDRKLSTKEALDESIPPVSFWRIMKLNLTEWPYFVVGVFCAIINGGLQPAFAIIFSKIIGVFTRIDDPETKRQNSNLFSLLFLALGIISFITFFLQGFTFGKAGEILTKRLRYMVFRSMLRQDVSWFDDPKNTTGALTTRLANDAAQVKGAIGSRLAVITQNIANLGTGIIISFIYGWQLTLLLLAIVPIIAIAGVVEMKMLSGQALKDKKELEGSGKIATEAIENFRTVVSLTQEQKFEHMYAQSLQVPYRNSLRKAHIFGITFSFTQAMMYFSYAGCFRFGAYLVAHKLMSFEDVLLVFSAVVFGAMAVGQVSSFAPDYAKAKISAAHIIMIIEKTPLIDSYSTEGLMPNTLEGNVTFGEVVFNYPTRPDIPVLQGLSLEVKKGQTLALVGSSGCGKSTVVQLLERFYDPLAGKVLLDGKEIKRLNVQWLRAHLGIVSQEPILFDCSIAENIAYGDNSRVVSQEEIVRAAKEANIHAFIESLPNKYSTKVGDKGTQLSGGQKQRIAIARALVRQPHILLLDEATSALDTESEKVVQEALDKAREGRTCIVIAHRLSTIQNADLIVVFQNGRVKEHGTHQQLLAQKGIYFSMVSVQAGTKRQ

[2] = antimalarial activity against Dd2 strain (AID 2302;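 active means growth inhibition above 50% at the single 2 µM test dose, taken to imply half-maximal potency below 2 µM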;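 further: 0% = DMSO untreated growth and 100% = chloroquine plus artemisinin killed control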); details: P. falciparum Dd2 in RBCs, LDH growth readout, 72 h; at 2 µM; stronger effect = higher value
[3] = human hepatoma cell viability loss – ATP luminescence, cytotoxicity control for P. falciparum antimalarial project, primary screen (AID 2303;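 active means inhibition above 50%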;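 further: 0% = DMSO wells and 100% = digitonin-killed cells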); details: HepG2 viability, 24-48 h, at 10 µM, stronger effect = higher value
[4] = biological target: L-lactate dehydrogenase (Plasmodium falciparum (isolate CDC / Honduras)) (UniProt Q27743); assay: PfLDH activity inhibition – cell lysate, 3D7 strain, counter-screen for P. falciparum growth inhibition project (AID 2304; call rule not given here;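 further: 0% = vehicle and 100% = reference inhibitor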); details: P. falciparum 3D7 crude extract, LDH APAD/NBT absorbance; at 2 µM; stronger effect = higher value
L-lactate dehydrogenase (Plasmodium falciparum (isolate CDC / Honduras)), sequence (Q27743 whole entry, looked up): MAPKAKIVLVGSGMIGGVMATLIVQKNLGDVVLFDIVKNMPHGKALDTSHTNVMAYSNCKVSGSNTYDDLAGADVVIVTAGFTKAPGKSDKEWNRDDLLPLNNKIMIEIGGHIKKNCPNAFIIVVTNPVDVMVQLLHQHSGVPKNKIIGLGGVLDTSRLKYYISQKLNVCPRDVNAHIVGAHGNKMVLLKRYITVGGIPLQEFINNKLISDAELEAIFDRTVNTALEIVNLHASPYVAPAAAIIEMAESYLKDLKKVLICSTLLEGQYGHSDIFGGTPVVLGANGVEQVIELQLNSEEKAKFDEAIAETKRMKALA

[5] = inhibition of 3D7 malaria parasite growth – strain 3D7 (AID 2306; call rule not given here;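 further: 0% = DMSO wells and 100% = chloroquine plus artemisinin control wells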); details: P. falciparum 3D7 erythrocytic growth, LDH absorbance, 72 h; at 2 µM; stronger effect = higher value
[6] = compounds altering circadian rhythm period length – cell-based, LOPAC library, luminescence reporter (AID 2774; call rule not given here;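 further: values are relative to mean of DMSO wells on each plate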); details: circadian reporter cells, at 7 µM, actives lie on both sides
[7] = compounds altering viability of human ES cells (AID 493140; call rule not given here;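 further: cells exposed to compounds for four days before counting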); details: human embryonic stem cell survival screen; stronger effect = higher value
[8] = P. berghei load reduction in hepatocytes – cell-based, HepG2, luciferase luminescence, HepG2 viability, primary screen (AID 624349; in the data active means parasite load remaining mostly below about 12%, no sharp cut-off; inactive means mostly above about 10%;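 further: 100% = mean of DMSO negative control wells on the same plate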); details: P. berghei liver stage in HepG2, luciferase luminescence, concentration not given here; parasite load remaining: stronger effect = lower value; viability: measured here: HepG2 viability without parasites
[9] = test system: Hepatitis C virus NS3 helicase; assay: blockers of NS3h binding to ssDNA – biochemical, fluorescence polarization, LOPAC1280 library, primary screen (AID 687035; in the data active means inhibition above about 37%); details: Purified HCV NS3 helicase, Cy5-dT15 ssDNA binding fluorescence polarization; stronger effect = higher value; concentration not given here
[10] = compounds altering Cy5-DNA-NS3h complex signal – biochemical, LOPAC1280, artefact control for HCV NS3 helicase inhibitor project (AID 687037; call rule not given here); details: Cy5-DNA-NS3h complex fluorescence interference counterscreen
[11] = biological target: Calcium-dependent protein kinase 1 (Plasmodium falciparum (isolate 3D7)) (UniProt P62344); assay: PfCDPK1 kinase inhibitors, biochemical, TCAMS library (AID 1159585; cut-off not given, nearly all actives have IC50 up to about 0.98 µM;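 further: inhibitors leave more ATP so luminescence rises with inhibition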); details: recombinant PfCDPK1, Kinase-Glo ATP depletion luminescence
Calcium-dependent protein kinase 1 (Plasmodium falciparum (isolate 3D7)), sequence (P62344 whole entry, looked up): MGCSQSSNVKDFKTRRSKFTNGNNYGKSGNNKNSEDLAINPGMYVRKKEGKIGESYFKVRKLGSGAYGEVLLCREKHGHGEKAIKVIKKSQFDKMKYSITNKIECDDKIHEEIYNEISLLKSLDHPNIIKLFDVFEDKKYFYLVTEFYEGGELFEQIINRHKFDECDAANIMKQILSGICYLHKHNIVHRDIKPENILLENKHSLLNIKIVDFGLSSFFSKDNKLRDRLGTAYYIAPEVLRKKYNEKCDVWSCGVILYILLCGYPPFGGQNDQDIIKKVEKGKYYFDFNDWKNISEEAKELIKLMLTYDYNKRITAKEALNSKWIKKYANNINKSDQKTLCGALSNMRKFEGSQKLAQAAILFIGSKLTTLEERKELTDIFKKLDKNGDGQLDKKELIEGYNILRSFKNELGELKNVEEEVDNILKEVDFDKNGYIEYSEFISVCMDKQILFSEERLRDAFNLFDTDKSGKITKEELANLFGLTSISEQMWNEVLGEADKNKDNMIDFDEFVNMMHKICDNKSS

[12] = biological target: Plasmodium falciparum protein kinase 6 (PK6, PF3D7_1337100) (UniProt Q8IDW1); assay: PfPK6 kinase inhibitors, biochemical, TCAMS library (AID 1159586; call rule not given here); details: recombinant PfPK6, Kinase-Glo ATP depletion luminescence
Plasmodium falciparum protein kinase 6 (PK6, PF3D7_1337100), sequence (Q8IDW1 1-305): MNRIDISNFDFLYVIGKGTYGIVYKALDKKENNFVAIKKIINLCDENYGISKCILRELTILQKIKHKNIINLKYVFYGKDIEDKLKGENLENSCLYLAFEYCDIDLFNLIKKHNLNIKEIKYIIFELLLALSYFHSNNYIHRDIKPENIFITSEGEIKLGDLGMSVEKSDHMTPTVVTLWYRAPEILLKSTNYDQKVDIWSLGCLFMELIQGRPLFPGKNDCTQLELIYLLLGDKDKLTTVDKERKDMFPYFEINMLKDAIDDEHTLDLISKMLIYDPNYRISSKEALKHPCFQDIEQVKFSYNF

[13] = biological target: Protein kinase 7 (PK7), Plasmodium falciparum 3D7 (PF3D7_0213400) (UniProt Q7YTF7); assay: inhibition of Plasmodium PK7 catalytic activity – biochemical, TCAMS antimalarial set, Kinase-Glo luminescence (AID 1159587; call rule not given here); details: recombinant PfPK7, Kinase-Glo ATP depletion luminescence
Protein kinase 7 (PK7), Plasmodium falciparum 3D7 (PF3D7_0213400), sequence (Q7YTF7 1-343): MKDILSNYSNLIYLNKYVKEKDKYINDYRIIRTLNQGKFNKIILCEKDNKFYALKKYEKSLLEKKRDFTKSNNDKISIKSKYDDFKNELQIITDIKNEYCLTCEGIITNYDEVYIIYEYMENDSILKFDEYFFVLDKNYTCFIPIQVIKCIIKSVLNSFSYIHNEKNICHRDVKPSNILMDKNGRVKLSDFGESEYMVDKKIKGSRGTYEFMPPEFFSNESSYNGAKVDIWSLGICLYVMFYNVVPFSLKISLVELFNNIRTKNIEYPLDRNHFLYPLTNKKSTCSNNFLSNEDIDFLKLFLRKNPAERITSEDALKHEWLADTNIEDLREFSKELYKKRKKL

[14] = biological target: Calcium-dependent protein kinase 4 (Plasmodium falciparum (isolate 3D7)) (UniProt Q8IBS5); assay: PfCDPK4 kinase inhibitors, biochemical, TCAMS library (AID 1159588; cut-off not given, nearly all actives have IC50 up to about 0.91 µM); details: recombinant PfCDPK4, Kinase-Glo ATP depletion luminescence
Calcium-dependent protein kinase 4 (Plasmodium falciparum (isolate 3D7)), sequence (Q8IBS5 whole entry, looked up): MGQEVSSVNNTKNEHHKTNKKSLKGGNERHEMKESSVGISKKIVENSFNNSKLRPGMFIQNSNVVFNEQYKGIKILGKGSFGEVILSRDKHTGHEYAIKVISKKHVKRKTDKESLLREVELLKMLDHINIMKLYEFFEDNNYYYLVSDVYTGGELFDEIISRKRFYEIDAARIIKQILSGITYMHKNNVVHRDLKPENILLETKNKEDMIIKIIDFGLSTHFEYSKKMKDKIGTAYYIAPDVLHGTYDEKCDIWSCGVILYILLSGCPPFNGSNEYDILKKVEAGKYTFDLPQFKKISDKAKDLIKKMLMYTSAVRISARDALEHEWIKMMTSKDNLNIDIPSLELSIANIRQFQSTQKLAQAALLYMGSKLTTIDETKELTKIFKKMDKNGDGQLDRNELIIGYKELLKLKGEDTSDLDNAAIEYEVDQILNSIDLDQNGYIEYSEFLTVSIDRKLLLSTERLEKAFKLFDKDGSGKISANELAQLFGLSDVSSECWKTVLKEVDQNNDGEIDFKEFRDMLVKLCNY

[15] = test system: Aerobactin synthetase IucA (Klebsiella pneumoniae, hypervirulent); assay: biochemical IucA inhibition screen of LOPAC library by absorbance (AID 1346212; call rule not given here;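 further: 100% = no compound wells and 0% = no enzyme wells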); details: IucA enzyme assay, absorbance (OD) readout; stronger effect = lower value;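 tested at 8 µM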
[16] = viability loss with induced miR-34 in A549 – imaging, A549 dox-inducible miR-34, nuclei and caspase counts, primary screen (AID 1347080;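 active means compounds whose cell count with miR-34 switched on is under 0.7 times the count with it off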); details: A549 miR-34 inducible, Hoechst nuclei count, 48 h
[17] = blockers of cellular phospholipid synthesis – cell-based, LOPAC library, screen 4, primary screen (AID 1347384; call rule not given here); details: animal cells, phospholipid biosynthesis inhibition screen; at 10 µM
[18] = galactose survival enhancers in mitochondrial complex I cybrids – cell-based, galactose medium, ATP luminescence, primary screen (AID 1645843;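 active means z-score of at least 1.8 in each of two replicates, scored against plate mean and spread of sample wells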;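 further: positive z means more ATP and so rescue of galactose-driven cybrid death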); details: complex I mutant cybrid cells, 72 h, stronger effect = higher value
[19] = growth inhibition, single agent or in combination, cell-based, chromothripsis tumors, cisplatin or BGB combos (AID 1671449); details: LFS_MB_P medulloblastoma cells;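 further: cells exposed for 96 hours; 0% = vehicle DMSO and 100% = killing by high DMSO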
[20] = growth inhibition, single agent and combos, cell-based, chromothripsis tumors, cisplatin or BGB combos (AID 1671450); details: HDN33 neuroblastoma cells, stronger effect = higher value;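 further: cells exposed to compound for four days; 0% = vehicle DMSO and 100% = cell killing by high DMSO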
[21] = growth inhibition, single agents and combos, ICB984, cell-based, cisplatin or BGB combos, synergistic combos for chromothripsis tumors (AID 1671451; call rule not given here;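 further: cells exposed for 96 hours before readout; 0% = vehicle DMSO and 100% = killing by high DMSO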); details: ICB984 medulloblastoma cells, drug combinations, stronger effect = higher value
[22] = growth inhibition, single agents and combos, LFS_MB_1R, cell-based, cisplatin or BGB combos, synergistic combos for chromothripsis tumors (AID 1671452); details: LFS_MB_1R medulloblastoma cells, stronger effect = higher value;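 further: cells exposed for 96 hours before readout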
[23] = growth inhibition, single agents and combos, HTB85, cell-based, BGB or cisplatin IC20 combos, synergistic combos for chromothripsis tumors (AID 1671453); details: HTB85 osteosarcoma cells, drug combinations, stronger effect = higher value;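 further: cells exposed for 96 hours before readout; 0% = vehicle DMSO and 100% = high DMSO killing control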
[24] = growth inhibition, single agents and combos, CRL2098, cell-based, BGB or cisplatin IC20 combos, synergistic combos for chromothripsis tumors (AID 1671454); details: CRL2098 osteosarcoma cells, drug combinations, stronger effect = higher value;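 further: cells exposed for 96 h before readout; 0% = vehicle DMSO and 100% = killing by high DMSO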
[25] = growth inhibition, single agents and combos, HD-MB03, cell-based, BGB or cisplatin IC20 combos, synergistic combos for chromothripsis tumors (AID 1671455; in the data active means inhibition above about 83%;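 further: 0% = vehicle DMSO and 100% = high DMSO as cytotoxic control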); details: HD-MB03 medulloblastoma cells, stronger effect = higher value
[26] = growth inhibition, single agents and combos, UWB1.289, cell-based, BGB or cisplatin combos, synergistic combos for chromothripsis tumors (AID 1671456); details: UWB1.289 ovarian carcinoma cells, stronger effect = higher value;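 further: cells exposed to compound for four days; 0% = vehicle DMSO and 100% = killing by high DMSO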
[27] = growth inhibition, single agents and combos, LFS_MB_2R, cell-based, cisplatin combos, synergistic combos for chromothripsis tumors (AID 1671457); details: LFS_MB_2R medulloblastoma cells, stronger effect = higher value;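 further: cells exposed to compound for four days before readout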
[28] = growth inhibition, MDA-MB-436, cell-based, BGB or cisplatin combos, synergistic combos for chromothripsis tumors (AID 1671458; call rule not given here;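 further: cells exposed for 96 hours; 0% = vehicle DMSO and 100% = killing by high DMSO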); details: MDA-MB-436 breast carcinoma growth inhibition, drug combinations, stronger effect = higher value
[29] = UWB1.289_BRCA1 ovarian cancer growth, cell-based, BGB or cisplatin combinations (AID 1671459); details: UWB1.289 BRCA1 ovarian carcinoma, drug combinations, stronger effect = higher value
[30] = drug combination toxicity in non-malignant astrocytes – cell-based, BGB or cisplatin IC20 combos, cytotoxicity control for chromothriptic childhood tumor combination screen (AID 1671460); details: Human astrocytes, viability inhibition, drug combinations, at 0.5 µM, stronger effect = higher value;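 further: cells exposed to compounds for 96 hours before viability readout; 0% = vehicle and 100% = killing control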
[31] = BT084 cell growth, single and combined drugs, ICGC_MB145, cisplatin and BGB IC40 combos (AID 1671461); details: BT084 medulloblastoma cells, drug combinations, stronger effect = higher value;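 further: cells exposed to drugs for 96 hours; 0% = vehicle DMSO and 100% = high DMSO full killing control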
[32] = RCMB18 cell growth, single agent and combined, cisplatin and BGB IC40 combos (AID 1671462); details: RCMB18 medulloblastoma cells, stronger effect = higher value;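 further: cells exposed to compound for four days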
[33] = CRL1545 cell growth, single agent and combined, cisplatin and BGB IC20 combos (AID 1671464); details: CRL1545 osteosarcoma cells, stronger effect = higher value;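 further: cells exposed to compound for 96 hours before readout; 0% = vehicle DMSO and 100% = high DMSO killing control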
[34] = measured here: combination with BGB IC40, at 0.05 µM
[35] = measured here: with BGB IC20 combination, at 0.5 µM
[36] = measured here: with cisplatin IC20 combination, at 0.5 µM
[37] = measured here: combination with cisplatin, at 0.5 µM
[38] = measured here: combination with cisplatin, at 5 µM

Which results are given for `Cc1c2ccncc2c(C)c2c1[nH]c1ccccc12`?
fluorescence slope change [1]: 77.1% (active); growth inhibition [2]: 97% (active); inhibition [3]: 38% (inactive); inhibition [4]: 2% (inactive); growth inhibition [5]: 95% (active); period change [6]: 0.09 h (inactive); survival [7]: 10.4 (inactive); parasite load remaining [8]: 62% (inactive) and 52.8% (inactive); viability [8]: 85.3% and 75.8%; inhibition [9]: -3% (inactive); fluorescence ratio (interference) [10]: 1 (inactive); outcome [11]: inactive; outcome [12]: inactive; outcome [13]: inactive; outcome [14]: inactive; remaining activity [15]: 81.7% (inactive); fold change ([16]; stronger effect = lower value): 1.32 (inactive) and 0.785 (inactive); fold change ([16]; measured here: relative caspase fold change +Dox/-Dox): 1.54 and 1.45; cell count ([16]; measured here: total cells with miR-34 induction, stronger effect = lower value): 324 and 1410; cell count ([16]; measured here: total cells without miR-34 induction): 246 and 1800; outcome [17]: inactive; z-score [18]: -0.975 (inactive); inhibition ([19]; at 0.5 µM, stronger effect = higher value): -2.79% (inactive); inhibition ([19]; measured here: combination with BGB IC20, at 0.005 µM): -42.2%; inhibition ([19]; measured here: combination with BGB IC40, at 0.005 µM): 16.3%; inhibition [19, 34]: -3.69%; inhibition ([19]; measured here: combination with cisplatin, at 0.5 µM, stronger effect = higher value): -10.1%; inhibition ([19]; measured here: combination with cisplatin, at 5 µM, stronger effect = higher value): 97%; inhibition ([20]; BGB combo, at 5 µM): 71.9%; inhibition ([20]; at 0.5 µM): 19.9% (inactive); inhibition ([20]; cisplatin combo, at 5 µM): 81.9%; inhibition [20, 35]: 6.43%; inhibition [20, 36]: 19.1%; inhibition ([20]; single agent, at 5 µM): 86.5%; inhibition ([21]; BGB IC20 combo, at 0.005 µM): 64.1%; inhibition ([21]; BGB IC40 combo, at 0.005 µM): 71.1%; inhibition ([21]; BGB IC40 combo, at 0.05 µM): 99.2%; inhibition ([21]; at 0.5 µM): -7.09% (inactive); inhibition ([21]; cisplatin combo, at 0.05 µM): 99.7%; inhibition ([21]; cisplatin combo, at 0.5 µM): -15.1%; inhibition ([21]; cisplatin combo, at 5 µM): 2.54%; inhibition ([21]; measured here: 5 uM single agent, at 5 µM): -6.79%; inhibition ([22]; at 0.5 µM): 52.5% (inactive); inhibition [22, 34]: -15.3%; inhibition [22, 37]: 90.8%; inhibition [22, 38]: 99.2%; inhibition ([23]; at 0.5 µM): -6.03% (inactive); inhibition ([23]; measured here: with BGB IC20, at 0.5 µM): -6.83%; inhibition ([23]; measured here: with BGB IC20, at 5 µM): 36.4%; inhibition ([23]; measured here: with cisplatin IC20, at 0.5 µM): -14.1%; inhibition ([23]; measured here: with cisplatin IC20, at 5 µM): 40.2%; inhibition ([23]; single agent, at 5 µM): 51.7%; inhibition ([24]; at 0.5 µM): -3.13% (inactive); inhibition ([24]; measured here: combination with BGB at IC20, at 0.5 µM): -26.6%; inhibition ([24]; measured here: combination with cisplatin at IC20, at 0.5 µM): 16.5%; inhibition ([25]; at 0.5 µM): 21.3% (inactive); inhibition ([25]; measured here: combo with BGB at IC20, at 0.5 µM): 32.4%; inhibition ([25]; measured here: combo with cisplatin at IC20, at 0.5 µM): 9.33%; inhibition ([26]; at 0.5 µM): 18% (inactive); inhibition ([26]; measured here: inhibition with BGB combination, at 0.05 µM): -8.89%; inhibition ([26]; measured here: inhibition with cisplatin combination, at 0.05 µM): -1.5%; inhibition ([27]; at 0.5 µM): -5.42% (inactive); inhibition [27, 37]: 15.1%; inhibition [27, 38]: 95.3%; inhibition ([28]; at 0.5 µM): -9.97% (inactive); inhibition ([28]; measured here: BGB combination, at 0.5 µM): -20.5%; inhibition ([28]; measured here: BGB combination, at 5 µM): 24.1%; inhibition ([28]; measured here: cisplatin combination, at 0.5 µM): -26.7%; inhibition ([28]; measured here: cisplatin combination, at 5 µM): 24.1%; inhibition ([29]; BGB combination, concentration series, at 5 µM): 104%; inhibition ([29]; at 0.5 µM): 21.4% (inactive); inhibition ([29]; cisplatin combination, concentration series, at 5 µM): 113%; inhibition [30]: 13.8% (inactive); inhibition ([30]; measured here: combo with BGB IC20): 4.66%; inhibition ([30]; measured here: combo with cisplatin IC20): -5.08%; inhibition ([31]; at 0.5 µM): 48.9% (inactive); inhibition ([31]; cisplatin combination, at 0.5 µM): 60.2%; inhibition ([31]; cisplatin combination, at 5 µM): 49.9%; inhibition ([31]; measured here: BGB IC40 combination 0.05 uM, at 0.05 µM): 16.8%; inhibition ([31]; single agent, at 5 µM): 44.6%; inhibition ([32]; at 0.5 µM): 14.6% (inactive); inhibition ([32]; cisplatin combo, at 5 µM): 91.5%; inhibition ([32]; measured here: BGB IC40 combination, at 0.05 µM): 1.25%; inhibition [32, 37]: -51.3%; inhibition ([32]; single agent, at 5 µM): 70.8%; inhibition ([33]; at 0.5 µM): -40.6% (inactive); inhibition [33, 35]: -33.3%; inhibition [33, 36]: -46.6%; inhibition ([33]; single agent, at 0.05 µM): -12.4%; inhibition ([33]; single agent, at 5 µM): 68.6%
